# Source: PubChem (National Center for Advancing Translational Sciences (NCATS))
# Rows were chosen to be rich in hits. Some 1.4% of all compounds tested hit in one or more screens of this group.
# KCNH2 3.1 inh: inhibitors of human KCNH2 3.1 potassium channel isoform; U2OS KCNH2 3.1, thallium flux FluxOr; stronger effect = lower value; activity change, % (tested at about 1.8 µM); 0.95% of 340,000 active;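 active = maximum activity change below -70%; inconclusive = maximum activity change from -70% to -50%; inactive = maximum activity change above -50%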;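 note: thallium influx rate constant from kinetic fluorescence after stimulation buffer; % is set by controls: 0 for no effect and ±100 for the full control effect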
#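 Channel expression came from 3.1 mutant virus (1.77 x 10^8 /mL) applied to suspended U2OS cells for 4 h. Flux was tracked with FluxOr dye plus Red40 quencher, and kinetic rate constants normalized to controls.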
# Rango-impB inh: Rango-importin beta binding inhibition; Q14974; Rango CFP/YFP FRET sensor + importin beta, 45 min; Potency, µM (top dose mostly 92.2 µM), inactives show top-dose inhibition of complex formation; 0.031% of 340,000 active; AID 540263;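 note: potency is the fitted concentration of half-maximal effect; 0% = DMSO wells and 100% = buffer wells lacking importin beta; nearly all actives have a fitted effect of over 15% in size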
#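 Inhibition scored from the CFP 486 nm/YFP 530 nm FRET ratio 45 min after adding 0.125 microM importin beta to 50 nM Rango biosensor preincubated 5 min with compound (room temperature, PBS with DTT, Tween-20, BSA). No-importin wells as positive control.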
# CCT chaperon mod: cytosolic chaperonin activity modulation; 0.3% of 360,000 active; activity change, % (no concentration beside the values), hits read low; AID 651819; purified chaperonin ATPase assay, HTRF ADP detection, 30 min; in the data active = activity change below about -30%; note: % is set by controls: 0 for no effect and ±100 for the full control effect
#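 We incubate TRiC, 40 or 20 nM final, with library compounds at 76 uM and 10 uM ATP for 30 min at 37 °C. ADP formed is detected with Transcreener HTRF reagents after 30 min at room temperature.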
# hERG WT inh: blocks the wildtype human KCNH2 potassium channel. U2OS, BacMam KCNH2, thallium flux FluxOr; stronger effect = lower value. activity change, % at 1.84 µM. 0.37% of 340,000 active. AID 720551;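 active = maximum activity change below -70%; inconclusive = maximum activity change between -70% and -50%; inactive = maximum activity change above -50%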; note: % is set by controls: 0 for no effect and ±100 for the full control effect
#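 U2OS cells were transduced with wild-type KCNH2 virus (2.03 x 10^8 / mL) for 4 h at room temperature, then cultured overnight at 37 C. Thallium flux was read with FluxOr dye. Rate constants were normalized to DMSO controls.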
# Rango release inh: inhibitors of RanGTP-induced Rango-importin beta complex dissociation; Potency, µM (doses to about 46.1 µM), for inactives: at the top dose activity change, negative = inhibition; 0.071% of 340,000 active; Biochemical FRET Rango-importin beta, RanGTP-induced dissociation; O95149+P62826; note: potency is the fitted concentration of half-maximal effect; % of control where 0% means no effect; nearly all actives have a fitted effect of over 45% in size
#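 Rango/importin beta premix (0.1/0.25 uM final), PBS + 1 mM DTT + 0.02% Tween-20 + 0.1% BSA; cpd 5 min RT; FRET pre-read; + RanGTP-RCC1 (0.6 uM Ran, 2 mM GTP, 0.2 uM RCC1); 45 min RT; FRET post-read, ex 430, em 486/530 nm.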
# MmCpn inh: blocks the Methanococcus maripaludis chaperonin Mm-Cpn. purified Mm-Cpn ATPase, ADP Transcreener TR-FRET. Potency, µM (highest dose often 76.9 µM), without a hit: at the top dose activity, negative = inhibition, usual class: inhibitors. 0.031% of 330,000 active. AID 504842; active = well fitted inhibition curve with a large enough effect; inconclusive = small, poorly fitted or top-dose-only effect; note: potency is the fitted concentration of half-maximal effect; % is set by controls: 0 for no effect and ±100 for the full control effect; nearly all actives have a fitted effect of over 80% in size
#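 ATP (10 uM final) was added to archaeal chaperonin (25 nM final) after 10 min exposure to test compound at 37°C; after 30 min further incubation, ADP was detected by competitive TR-FRET.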
# Starred values were filed as active, the others as inactive; ? = inconclusive; / = no result given. Unless noted, calls come from the whole dose curve.
SMILES,KCNH2 3.1 inh,Rango-impB inh,CCT chaperon mod,hERG WT inh,Rango release inh,MmCpn inh
O=C(Nc1ccc(F)cc1)C(=O)c1c(O)[nH]c2ccc([N+](=O)[O-])cc12,-82*,0%,0,-18,-9%,2%
O=C(CN1CCN(CCC(=O)Nc2ccccc2F)CC1)Nc1ccc(Cl)cc1,-108*,-3%,-1,-102*,-6%,0%
CN(NC(=O)c1ccccc1F)c1ccc([N+](=O)[O-])cn1,-38,-1%,-43*,11,0%,1%
CC(Oc1ccc(Cl)cc1)C(=O)N1CCN(C(=O)c2ccco2)CC1 (centres undefined),-164*,-1%,0,-129*,9%,1%
CC1CCN(C(=O)CSc2nnc(CSc3ncccn3)n2C)CC1,8,-1%,1,-34,3%,1%
CCC(=O)Nc1cccc(-c2nnc(SCC(=O)NCc3ccco3)n2C)c1,3,-2%,0,0,7%,-2%
CCOC(=O)/C(C#N)=C1/C=CN(Cc2ccccc2)C=N1,7,2%,-3,-249*,0%,1%
Cc1cc(CNC(=O)c2ccc3c(c2)OCO3)c2ccccc2n1,?,-2%,1,4,1%,-1%
COc1ccc(CCC(=O)N2CCCC(Nc3ccccc3)C2)cc1OC (centres undefined),4,-1%,-1,5,11%,-1%
CCOc1ccc(N2CC(C(=O)NCC(=O)Nc3ccc(F)c(F)c3F)CC2=O)cc1 (centres undefined),-21,-2%,-55*,-3,1%,-2%
COc1ccc(OCC(=O)Nc2nnc(S(=O)(=O)N3CCCCCC3)s2)cc1,-3,-2%,-1,12,-9%,-2%
COc1cccc(C(=O)NNC2OC(CO)C(O)C2O)c1 (centres undefined),-4,?,-10,-4,2%,3%
CCOc1ccc(OCCC(=O)OCC(=O)Nc2ccc(Cl)cn2)cc1,25,-3%,-33*,8,-17%,2%
NS(=O)(=O)c1ccc(CNC(=O)Cc2ccc(S(=O)(=O)N3CCOCC3)s2)cc1,9,1%,-2,-7,-2%,2%
Cc1ccc([N+](=O)[O-])c(OCCCN2CCC(Cc3ccccc3)CC2)c1,-97*,5%,-1,-127*,10%,/
O=C(NCc1ccco1)/C(=C/c1ccccc1)NC(=O)c1ccco1,-2,0%,-2,-92*,-7%,1%
CN(C(=O)NC1CCCCC1)[C@H]1C[C@H]2c3[nH]c4ccccc4c3CCN2C(=O)[C@H]1CO,3,/,-57*,1,/,/
O=C1Nc2ccccc2N(O)N1c1ccc(Cl)c(Cl)c1,2,-2%,1,6,-9%,4%
CN(C)C(=O)NC(O)C(Cl)Cl (centres undefined),/,/,/,/,/,4%
COC(c1ccc(Cl)cc1)(c1ccc(Cl)cc1)C(Oc1nc(C)cc(C)n1)C(=O)O (centres undefined),11,3%,-1,-9,23%,0%
COc1ccc(CNC(=O)COc2ccc(S(=O)(=O)N3CCCCC3)cc2Cl)cc1,4,-2%,-1,26,-2%,4%
O=C(CN1CCN(c2ccc(Cl)cc2)CC1)NCc1ccccc1,/,1%,-1,24,1%,1%
OC(CN1CCN(C(c2ccccc2)c2ccccc2)CC1)c1ccc(Br)cc1 (centres undefined),-104*,-2%,1,-103*,-7%,-1%
O=C(Nc1cc(Cl)ccc1Oc1ccccc1)C1=COCCO1,-74*,-5%,1,6,10%,-1%
O=C(NNC(=O)C1[C@H]2CCCC[C@@H]12)NC1CCCCC1 (some centres undefined),-76*,-6%,1,/,-4%,1%
SMILES,KCNH2 3.1 inh,Rango-impB inh,CCT chaperon mod,hERG WT inh,Rango release inh,MmCpn inh
CN(C)c1ccc(C(=S)N2CCCC2)cc1Br,2,-4%,-2,-6,23%,1%
C=CCN(c1ccccc1)S(=O)(=O)c1cccc(C(=O)NCc2ccco2)c1,-173*,0%,1,-241*,-6%,-1%
Cc1ccc(C(=O)N/C(=C/c2ccco2)C(=O)NCCCn2ccnc2)cc1,-93*,-1%,0,?,-17%,0%
CC(C)c1ccc(NC(=O)CSc2n[nH]c(=O)n2Cc2ccco2)cc1,-88*,2%,-3,-1,20%,-4%
Cc1ccccc1COc1ccc(/C=N/NC(=O)c2nnn(-c3nonc3N)c2CN2CCC(C)CC2)cc1,?,4%,-2,-5,6%,?
CCOc1ncccc1C(=O)Nc1cc2c(cc1Br)OCCO2,0,0%,-1,0,-15%,-3%
COCCOC(=O)C1=C(C)NC(=S)NC1c1cccs1 (centres undefined),-76*,0%,-5,1,5%,1%
O=C(CNC(=S)N(CCCN1CCOCC1)Cc1cccs1)NCCCN1CCOCC1,15,2%,-1,19,9%,1%
CC(C)(C)c1ccc(S(=O)(=O)N2C=CC(C(F)(F)F)=NCC2)cc1,-7,2%,-3,24,-15%,1%
Cc1ccc(C(=O)CSc2nc(-c3ccccc3)cc(=O)[nH]2)cc1,0,6%,-2,-91*,13%,-4%
CN1C(=O)c2cccc3c(S(N)(=O)=O)ccc1c23,-6,?,-6,13,0.58µM*,-5%
CS(=O)(=O)N(CC(=O)NCCSC1CCCCC1)c1ccccc1,-23,-4%,-33*,-1,-19%,?
N#Cc1c(NC(=O)c2ccccc2Cl)n(Cc2ccccc2)c2nc3ccccc3nc12,-6,?,-2,-9,?,-6%
N/C(=N\OC(=O)c1ccccc1)c1ccn[nH]1,3,0%,-31*,-4,-14%,?
CCOC(=O)CC1=C(C(=O)OCC)C(c2ccc(OC)c(OC)c2)C(C#N)=C(N)O1 (centres undefined),3,?,0,8,-10%,-6%
COc1cccc(CN2CCN(C(c3ccccc3)c3ccccc3)CC2)c1O,-74*,-1%,1,-44,2%,1%
